Bioassay records from PubChem BioAssay.
aSyn 5UTR act: Activators via SNCA 5'UTR binding, MLPCN. activity score, % (tested at 7.5 µM), hits read low. alpha-synuclein 5'UTR reporter, activators screen. AID 1814, 2009. 300,000 compounds, 7.1% hits; in the data active means activity score below about -60%
An asterisk follows results filed as active. A selection follows.

Screening CC(=O)Cc1nsc(NC(=O)c2cccs2)n1 returned aSyn 5UTR act -67*.
`CCOC(=O)COn1c(=O)c(-c2cc3ccccc3o2)[n+]([O-])c2ccccc21` gave aSyn 5UTR act -114*.
`O=C(Cn1cnc2ccccc2c1=O)c1ccc(OC(F)F)cc1` gave aSyn 5UTR act -73*.
`Cc1ccc(NC(=O)c2noc3c2CCC3)cc1C` gave aSyn 5UTR act -75*.
Screening Cc1ccc(NC(=O)C(=O)c2c[nH]c3ccccc23)cc1 returned aSyn 5UTR act -169*.
Screening O=C1CC(c2ccco2)CC(O)=C1C=Nc1cc(Cl)ccc1O (stereo not drawn) returned aSyn 5UTR act -143*.
`COc1ccccc1C1=NOC(CN2C(=O)c3ccccc3S2(=O)=O)C1` (stereo not drawn) gave aSyn 5UTR act -127*.
For C#Cc1ccc2c(c1)COc1c3ccccc3nn1-2 the results were aSyn 5UTR act -89*.
Screening N#C/C(=N\Nc1ccc(F)cc1)C(=N)N1CCCCC1 returned aSyn 5UTR act -111*.
CCN(CC)C(=O)CSC(=Nc1ccccc1F)NC#N was read as aSyn 5UTR act -109*.
For Cn1c(C(=O)NC2CCCCC2)cc2sccc21 the results were aSyn 5UTR act -147*.
`Cc1c(C(=O)N2c3ccccc3CC2C)oc2ccccc12` (stereo not drawn) gave aSyn 5UTR act -76*.
Screening Cc1ccnc(NC(=O)CCCNC(=O)c2ccc(Cl)cc2)c1 returned aSyn 5UTR act -182*.
COc1ccc2c(c1)CC/C2=N\OC(=O)c1cccc(C)c1 was read as aSyn 5UTR act -230*.
Screening CCc1ccc(NC(=O)C(=S)NC2CCCCC2)cc1 returned aSyn 5UTR act -177*.
`O=C(c1cc(-c2ccc(O)cc2)on1)N1CCCCCC1` gave aSyn 5UTR act -94*.
`O=C(NC1=NCCS1)c1sc2cc(Cl)cc(Cl)c2c1Cl` gave aSyn 5UTR act -64*.
`O=C(c1cc2ccccc2oc1=O)N(Cc1cccs1)C1CCS(=O)(=O)C1` (stereo not drawn) gave aSyn 5UTR act -104*.
`CCS(=O)(=O)c1ccc2oc(Nc3ccc(C(C)C)cc3)nc2c1` gave aSyn 5UTR act -95*.
Screening O=[N+]([O-])c1cccc(N/N=C/c2cccc(O)c2O)c1 returned aSyn 5UTR act -110*.
Cc1ccc(-n2nnc(-c3cc4ccccc4n3C)n2)cc1 was read as aSyn 5UTR act -88*.
For C=CCSc1n[nH]c(-c2ccc(OCCCC)cc2)n1 the results were aSyn 5UTR act -89*.
Screening Oc1c(CN2CCN(c3ccccn3)CC2)cc(Cl)c2cccnc12 returned aSyn 5UTR act 92.
For COc1ccccc1/C=C/C=N/NC(=O)c1cccs1 the results were aSyn 5UTR act -180*.
CC(=O)c1ccc(N2CCc3ccccc3C2)c([N+](=O)[O-])c1 was read as aSyn 5UTR act -68*.
`COc1cccc(NC(=O)C(=O)NCCC2CCCCN2S(=O)(=O)c2cccs2)c1` (stereo not drawn) gave aSyn 5UTR act -148*.
For O=[N+]([O-])c1cccc(-c2cn(-c3ccccc3)c(=S)[nH]2)c1 the results were aSyn 5UTR act -179*.
`O=C(N/N=C/c1cn(-c2cccs2)nc1-c1ccccc1)c1ccccc1Br` gave aSyn 5UTR act -73*.
`CC(=O)NC(c1ccc(C)cc1)c1cc(Cl)c2cccnc2c1O` (stereo not drawn) gave aSyn 5UTR act 60.
`Brc1ccc(/C=N/Nc2ccc3ccccc3n2)cc1` gave aSyn 5UTR act -187*.
`O=C(/C=C/c1ccc(-c2ccc(F)cc2)o1)N1CCCC1` gave aSyn 5UTR act -127*.
Screening N#Cc1nc(-c2ccccc2F)oc1NCCc1ccccn1 returned aSyn 5UTR act -81*.
`CCCCCC(=O)N[C@@H](c1ccccc1)[C@@H](O)C(=O)O[C@H]1C[C@@]2(O)[C@@H](OC(=O)c3ccccc3)C3[C@](C)(C(=O)[C@H](OC(C)=O)C(=C1C)C2(C)C)[C@@H](O)C[C@H]1OC[C@@]31OC(C)=O` (stereo partly drawn) gave aSyn 5UTR act 87.
`Cc1[nH]c2ccccc2c1C(=O)CSc1nc2ccccc2[nH]1` gave aSyn 5UTR act -100*.
O=C(/C=C/c1cccs1)Nc1ccc(N2CCOCC2)c(S(=O)(=O)Nc2ccccc2Cl)c1 was read as aSyn 5UTR act -139*.
O=C(Nc1ccccc1C(F)(F)F)c1cc2ccccc2o1 was read as aSyn 5UTR act -209*.
For COc1ccc(C(=O)NC(=O)Nc2cc(C)ccn2)cc1 the results were aSyn 5UTR act 72.
O=C(NCCc1ccccc1Cl)c1ccc2nc3ccccc3c(=O)n2c1 was read as aSyn 5UTR act -100*.
`Cc1ccc(-c2cc(-c3ccccc3)nc(Cl)n2)cc1` gave aSyn 5UTR act -72*.
For Cc1csc(NC(=O)c2ccc3c(=O)n4c(nc3c2)CCCCC4)n1 the results were aSyn 5UTR act -139*.
Cn1cnc2cc(NCc3ccccc3Cl)ccc21 was read as aSyn 5UTR act -92*.
Screening CC(=O)c1ccc(N2CCN(C(=O)c3ccco3)CC2)c(F)c1 returned aSyn 5UTR act -98*.
`Cc1c(C(=O)c2ccccc2)oc2ccc3ccccc3c12` gave aSyn 5UTR act -116*.
COc1ccc(C(=O)Nc2ccc(N3CCCC3)cc2)cc1OC was read as aSyn 5UTR act -166*.
Screening Cc1ccc(C(=O)Nc2ccc3c(c2)OCCO3)c(C)c1 returned aSyn 5UTR act 73.
Cc1cc(OCc2cc(C(=O)N(C)CC3CCOCC3)no2)cc(C)c1Cl was read as aSyn 5UTR act -72*.
COc1ccc(-n2nc3c(N4CCC(C(=O)NCc5cccc(C)c5)CC4)nnc(C)c3c2C)cc1 was read as aSyn 5UTR act 70.
COc1cccc(C(=O)Nc2ccc(NC(=O)c3ccco3)nc2)c1 was read as aSyn 5UTR act -162*.
`CC(=O)c1c(C)[nH]c(C(=O)Nc2ccccn2)c1C` gave aSyn 5UTR act -80*.
CC(C)c1ccc(NC(=O)c2csnn2)cc1 was read as aSyn 5UTR act -98*.
Cc1cc(NC(=O)c2oc3ccccc3c2C)ccc1-n1cnnn1 was read as aSyn 5UTR act -124*.
`O=C(Cn1cnc2ccccc21)c1ccc(Cl)cc1` gave aSyn 5UTR act -71*.
Screening Cc1c(-c2ccccc2)[nH]n2c(=O)c3c(nc12)CCCC3 returned aSyn 5UTR act -166*.
For CC(=O)c1sc(-c2ccccc2)cc1N the results were aSyn 5UTR act -63*.
Clc1ccc(OCc2nc(-c3ccncc3)no2)cc1 was read as aSyn 5UTR act -126*.
For CC(C)(C)c1ccc(-c2noc(-c3ccno3)n2)cc1 the results were aSyn 5UTR act -120*.
Screening Cc1[nH]n(-c2ccccc2)c(=O)c1N=Nc1ccc(F)cc1 returned aSyn 5UTR act -81*.
Screening Cn1c(CNc2ccccc2)nc2ccccc21 returned aSyn 5UTR act -113*.
CCOC(=O)c1c(C)c(C(=O)O)n(C)c1C was read as aSyn 5UTR act 32.
`CN(C)c1ccc(N=C/C=C2/N(C)c3ccccc3C2(C)C)cc1` gave aSyn 5UTR act -84*.
Screening Nc1ccc2nc(SCc3ccccc3F)sc2c1 returned aSyn 5UTR act -203*.
For N#Cc1c(N2CCCC2)nsc1-c1ccccc1 the results were aSyn 5UTR act -180*.
Screening COc1ccc(CNC(=O)Cn2cccc2C(=O)c2ccccc2C)cc1 returned aSyn 5UTR act -101*.
For N#Cc1c(NC(NC(=O)c2ccco2)C(=O)c2ccccc2)sc2c1CCCC2 (stereo not drawn) the results were aSyn 5UTR act -77*.
Cc1ccc(C(=O)/C=C2\NCCNC2=O)cc1 was read as aSyn 5UTR act -72*.
Screening Nc1[nH]n(-c2ccccc2)c(=O)c1N=Nc1ccc2ncsc2c1 returned aSyn 5UTR act -78*.
`CCN(CC)CCNC(=O)c1ccc2c(c1NCCO)C(=O)c1ccccc1C2=O` gave aSyn 5UTR act 96.
